Results: PubChem BioAssay (NCI)
Compounds without any hit were thinned out: in the full panel of roughly 79,000, 15% have a hit. Rule as the data show it: active = growth inhibition above about 70%; inactive = the rest.

Key:
[1] = NCI Yeast Anticancer Drug Screen. Data for the rad50 strain (AID 155);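 also: 0% = growth of vehicle-only cultures of the same strain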; conditions: S. cerevisiae rad50 strain growth inhibition; at 50.0 µM; hits give high values
Summary of the method: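 Readout: growth inhibition relative to vehicle-treated cultures. Compound exposure was carried out in a genetically defined yeast strain deficient in DNA damage repair.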

[2] = NCI Yeast Anticancer Drug Screen. Data for the mec2-1 strain (AID 157); conditions: S. cerevisiae mec2-1 strain, at 50.0 µM, hits give high values
Summary of the method: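 Compounds were applied to mec2-1 yeast cells. Their growth was then compared with that of vehicle-treated cultures to give growth inhibition.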

[3] = NCI Yeast Anticancer Drug Screen. Data for the sgs1 mgt1 strain (AID 161);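 also: 0% = growth of cultures given vehicle only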; conditions: S. cerevisiae sgs1 mgt1 strain, at 50.0 µM, hits give high values
Summary of the method: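 Growth of a repair-deficient yeast mutant was monitored after compound treatment and expressed as inhibition relative to vehicle-treated cultures.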

[4] = NCI Yeast Anticancer Drug Screen. Data for the cln2 rad14 strain (AID 165);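 also: 0% = growth equal to vehicle treated cultures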; conditions: S. cerevisiae cln2 rad14 strain, at 50.0 µM, hits give high values
Summary of the method: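 Strain: cln2 rad14 yeast, altered in cell cycle control and DNA damage repair. Read-out: growth inhibition vs vehicle.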

[5] = NCI Yeast Anticancer Drug Screen. Data for the bub3 strain (AID 167); conditions: S. cerevisiae bub3 mutant strain, at 50.0 µM, hits give high values
Summary of the method: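 Readout: yeast growth inhibition, expressed relative to vehicle-only wells. The test organism is a mutant strain from a panel with lesions in DNA repair or checkpoint genes.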

[6] = NCI Yeast Anticancer Drug Screen. Data for the mlh1 rad18 strain (AID 175); conditions: S. cerevisiae mlh1 rad18 strain growth inhibition; at 50.0 µM; hits give high values
Summary of the method: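 A repair-deficient yeast strain is exposed to test compound, and growth is scored relative to vehicle-treated controls.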

Measured: growth inhibition

CCOc1cc2c(cc1OC)c[n+](C)c1c3cc(OC)c(OC)cc3ccc21
inactive: [1] 22.5% | [2] 10.9% | [3] 15% | [4] -2.1% | [5] -6.05% | [6] 14.6%

Cc1ccccc1C(=O)c1cc(O)ccc1O
inactive: [1] -11.2% | [2] -10.1% | [3] -1.25% | [4] -8% | [5] -16.3% | [6] -5.2%

COc1ccc(C(=O)/C=C/c2ccccc2)c(O)c1OC
inactive: [1] -7.45% | [2] -1.85% | [3] 8.1% | [4] -0.95% | [5] 9.95% | [6] -7.1%

Nc1nc(N)c2nonc2n1
inactive: [1] -3.7% | [2] -20.8% | [3] -10.8% | [4] -26.2% | [5] -2.85% | [6] 2%

C[C@H]1CCC2C(OC(=O)[C@@H]2CN(C)C)[C@]2(C)C(=O)C=CC12O (some centres undefined)
inactive: [1] -24.5% | [2] -31.4% | [3] -10.3% | [4] 17.4% | [5] -6.95% | [6] -36%

COc1cccc(N2C(=O)C3c4[nH]c5ccc(C)cc5c4C4CCC(C(C)(C)C)CC4C3C2=O)c1 (centres undefined)
inactive: [1] 12.7% | [2] -20.1% | [3] 13% | [4] 2.55% | [5] 1.4% | [6] -5.55%

ClC1(Cl)C2CCOC21n1cnc2ccccc21 (centres undefined)
inactive: [1] 11.8% | [2] -5.1% | [3] -8.3% | [4] 4.95% | [5] 8.25% | [6] -11.2%

C/C=C(/C)C(=O)OC1CC(C)=CC(OC(=O)/C(C)=C\C)[C@]2(C)C1[C@](O)(C(C)C)C[C@H]2OC(C)=O (some centres undefined)
inactive: [1] 41% | [2] 20.6% | [3] 28.2% | [4] 30.2% | [5] 24.9% | [6] 49.4%

CC1(C)N=C(N)N=C(N)N1c1ccc(-c2ccccc2)cc1
inactive: [1] 2.95% | [2] 0.9% | [3] 20.5% | [4] -0.75% | [5] 32.5% | [6] 19.5%

Cc1ccc(C(O)/C(=N/N)c2nc3ccc([N+](=O)[O-])cc3[nH]c2=O)cc1 (centres undefined)
inactive: [1] 6.45% | [2] -20.1% | [3] -28.8% | [4] -13.2% | [5] -9.4% | [6] -12.1%

NC(CSS(=O)(=O)O)=NCC1CC2CCC1C2 (centres undefined)
inactive: [1] 3.25% | [2] 6.2% | [3] -3.85% | [4] 6.95% | [5] 4.4% | [6] 12.3%

[Cu+2].[NH-]C(Cc1ccc(O)cc1)C(=O)O.[NH-]C(Cc1ccc(O)cc1)C(=O)O (centres undefined)
inactive: [1] 13.1% | [2] 1.55% | [3] -12.6% | [4] 15.2% | [5] 1.65% | [6] 5%

O=C1CC(=O)N(C=C2C(=O)NC(=O)NC2=O)C(=S)N1
inactive: [1] -11.9% | [2] -2.15% | [3] -18.6% | [4] 11.2% | [5] 4.6% | [6] 0.45%

CCOc1ccc2nc(NC(=O)C(=O)C(C(=O)c3ccccc3F)C3OC(=O)c4ccccc43)sc2c1 (centres undefined)
inactive: [1] 10.9% | [2] 9% | [3] 2.65% | [4] 22.6% | [5] -1.2% | [6] 7%

O=C1c2cccc([N+](=O)[O-])c2C(=O)c2cccc(Cl)c21
inactive: [1] 29.2% | [2] 9.35% | [3] -4.15% | [4] -17.9% | [5] 32.5% | [6] 42.9%

CN(C)c1ncnc2c1ncn2C1OC(CO)C(O)C1O (centres undefined)
inactive: [1] 14.2% | [2] 20% | [3] 4% | [4] -34.4% | [5] 18.1% | [6] 24.5%

O=C(O)CC(C(=O)O)C1c2ccccc2-c2ccccc21 (centres undefined)
inactive: [1] -0.1% | [2] -27.2% | [3] -40.4% | [4] -17.2% | [5] -49.2% | [6] 3.6%

CCOP(=O)(OCC)c1nc(Cl)nc(Cl)c1SC(F)(F)F
inactive: [1] 33.3% | [2] 11.3% | [3] 14.5% | [4] 13.2% | [5] -4.4% | [6] 25.2%

CN(C)CCCNc1ncnc2nc[nH]c12
inactive: [1] -25.8% | [2] -43.7% | [3] -31.8% | [4] -19.8% | [5] -28.4% | [6] -0.15%

Cc1cc(Nc2ccc(S(=O)(=O)O)c3cc(S(=O)(=O)O)cc(S(=O)(=O)O)c23)c2ccccc2n1
inactive: [1] -14.1% | [2] 4.3% | [3] 3.2% | [4] -10.9% | [5] 6% | [6] 8.7%

N=C(N)n1ncc(Cl)c(Cl)c1=O
inactive: [1] 30.8% | [2] 36.2% | [3] 33.9% | [4] 30.4% | [5] 38.9% | [6] 41.5%

O=C(NC12OC3CC(CC(C3)O1)O2)NC12OC3CC(CC(C3)O1)O2
inactive: [1] 3.6% | [2] 0.35% | [3] 14.2% | [4] -3.85% | [5] -30.3% | [6] 2.2%

O=NN(CCF)C(=O)N[C@H]1CCCC[C@H]1O
inactive: [1] -15.7% | [2] -19.1% | [3] -27.1% | [4] 2.75% | [5] -15.9% | [6] 1.45%

CC(=O)Nc1ccc(C(=O)NN2C(=O)CSC2c2ccc(O)cc2)cc1 (centres undefined)
inactive: [1] -36% | [2] -36.1% | [3] -44.5% | [4] -15.7% | [5] -30.2% | [6] -49.7%

CNc1nc(C(F)(F)F)nc2[nH]ncc12
inactive: [1] 5.15% | [2] 17.9% | [3] -7.65% | [4] -16.9% | [5] -20.6% | [6] -20.9%

Cc1cccc(-c2c3ccccc3cc3c2ccc2ccccc23)c1
inactive: [1] 11.9% | [2] -5.35% | [3] -3.55% | [4] -13.8% | [5] 8.7% | [6] -2.65%

Cc1ccc2nc(-c3ccc(N=NNc4ccc(-c5nc6ccc(C)c(S(=O)(=O)O)c6s5)cc4)cc3)sc2c1S(=O)(=O)O
inactive: [1] 23.5% | [2] 6.85% | [3] -9.7% | [4] 18.2% | [5] 12.3% | [6] 18.6%

O=[N+]([O-])c1ccc(N=Nc2c(S(=O)(=O)O)cc3cc(S(=O)(=O)O)ccc3c2O)c([N+](=O)[O-])c1
inactive: [1] 24.3% | [2] 0.9% | [3] 30.9% | [4] 31.3% | [5] 32.1% | [6] 20.2%

O=C(Cc1ccccc1)NN1C(=O)/C(=C\c2ccc([N+](=O)[O-])cc2)SC1=Nc1ccccc1
inactive: [1] -2.8% | [2] -8.85% | [3] 52.1% | [4] 15.2% | [5] -18.9% | [6] 28.5%

O=C1C=CC(=O)C1N=Nc1ccccc1
inactive: [1] 43.9% | [2] 19.1% | [3] 16.9% | [4] 18.3% | [5] -3.15% | [6] 28.3%

COc1ccc(/C=C(\C#N)c2ccccc2NC(C)=O)cc1
inactive: [1] 6.9% | [2] 7.4% | [3] -2.95% | [4] -42.8% | [5] -10.5% | [6] 19.8%

CCOC(=O)CNCc1cccc(C)c1
inactive: [1] -1.45% | [2] -10.2% | [3] -19.1% | [4] -82.8% | [5] 0.6% | [6] 1.95%

O=[N+]([O-])c1ccc(N=N/C(=N\Nc2ccccc2)c2nc3ccccc3[nH]2)c([N+](=O)[O-])c1
inactive: [1] 7.45% | [2] -5.2% | [3] -7.35% | [4] 19.6% | [5] -4.35% | [6] 15.2%

O=C(NC(=O)c1ccccc1O)c1ccccc1
inactive: [1] -4.6% | [2] 5.45% | [3] -15.4% | [4] -0.35% | [5] -19.5% | [6] -11.2%

CC(CCC(=O)CS(C)=O)C1CCC2C3CCC4CCCCC4(C)C3CCC12C (centres undefined)
inactive: [1] 34.1% | [2] -20.4% | [3] 25.8% | [4] 11.6% | [5] -4% | [6] 0.95%

O=C(NCCCNCCCCNCCCNC(=O)C(F)(F)F)C(F)(F)F
inactive: [1] 5.05% | [2] -0.9% | [3] 6.6% | [4] -8.45% | [5] 4.25% | [6] 3.3%

CCOC(=O)c1cnc2n(c1=O)[C@H]1CCCC[C@@H]1N2
inactive: [1] 59% | [2] 5.55% | [3] -9.05% | [4] 9.75% | [5] 8.7% | [6] 5.65%

CC(C)N(C(=O)C12C3C4C5C3C1(C(=O)N(C(C)C)C(C)C)C5(C#N)C42)C(C)C (centres undefined)
inactive: [1] 22.6% | [2] 3.65% | [3] 5.6% | [4] 13.7% | [5] 13.4% | [6] 4.2%

Cc1ccc(-c2c(C#N)c(-c3ccccc3)n(NS(=O)(=O)c3ccccc3)c(=O)c2C#N)cc1
inactive: [1] 42.1% | [2] 49.8% | [3] 47.1% | [4] 51.2% | [5] 49.6% | [6] 51.1%
